# Measurements published in PubChem BioAssay (NCATS).
# Unmarked numbers belong to inactive results. Results filed as inconclusive are left out. Active and inactive are the calls of the source. Unless noted, calls come from the whole dose curve; as a rule, active = well fitted curve in the direction sought with a large enough effect; inconclusive = small, poorly fitted or top-dose-only effect, or another doubt; inactive = no such curve, though single readings can be large; an effect the other way counts as inactive or inconclusive.
# How the values were obtained:
# [1] = S16 Schwann cell viability assay (CellTiter-Glo assay) (AID 624031);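 note: native untransfected S16 rat Schwann cells; cellular ATP luminescence as a viability measure; plate controls were DMSO-treated cells for no effect and cell-free wells for full effect; nearly all actives have a fitted effect of over 70% in size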
# How it was run: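 Parental S16 cells, 24 h compound, 37 °C. ATP-luminescence viability; DMSO = 0% activity, empty wells as reference; curves classified by fit quality and efficacy.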
# [2] = S16 Schwann cell PMP22 intronic element beta-lactamase assay (AID 624044; calls by dose curve;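 note: 0% = DMSO and -100% = potassium clavulanate positive control; nearly all actives have a fitted effect of over 15% in size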); details: S16 rat Schwann cells, PMP22 element beta-lactamase FRET, 24 h; ratio activity, negative = inhibition: at 38.3 µM (top of the series)
# How it was run: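 Beta-lactamase reporter under a PMP22 intronic regulatory element in stable S16 rat Schwann cells; 24 h compound exposure. 460 nm blue signal normalized between DMSO (0%) and potassium clavulanate, with 535 nm FRET tracking viability; curves classed by r2 and response.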
# AA1029 = assay: qHTS profiling for inhibitors of Plasmodium falciparum proliferation (AID 504749); note: potency is the fitted concentration of half-maximal effect; nearly all actives have a fitted effect of over 60% in size; details: P. falciparum in erythrocytes, SYBR Green DNA, 72 h; series mostly up to 28.7 µM
# How it was run: (§1)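 In a 72 h erythrocytic culture (37 C, humidified, 5% CO2) at 2.5% hematocrit and 0.3% starting parasitemia, compounds were tested; SYBR Green I in detergent lysis buffer stained parasite DNA overnight.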
# CP260 = assay: as above; details: P. falciparum in erythrocytes, SYBR Green DNA, 72 h; series mostly up to 28.7 µM
# How it was run: as §1
# CP335 = assay: as above; details: P. falciparum in erythrocytes, SYBR Green DNA, 72 h; series mostly up to 28.7 µM
# How it was run: as §1
# DIV14 = assay: as above; details: P. falciparum in erythrocytes, SYBR Green DNA, 72 h; series mostly up to 28.7 µM
# How it was run: as §1
# ICS = assay: as above; details: P. falciparum in erythrocytes, SYBR Green DNA, 72 h; series mostly up to 28.7 µM
# How it was run: as §1
# PC26 = assay: as above; details: P. falciparum in erythrocytes, SYBR Green DNA, 72 h; series mostly up to 28.7 µM
# How it was run: as §1
# TAB165 = assay: as above; details: P. falciparum in erythrocytes, SYBR Green DNA, 72 h; series mostly up to 28.7 µM
# How it was run: as §1
# [3] = biological target: DNA dC->dU-editing enzyme APOBEC-3G (Homo sapiens) (UniProt Q9HC16); assay: qHTS for inhibitors of Vif-A3G interactions: Validation (AID 588379); note: 0% is about no effect
# How it was run: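 Yellow fluorescence (Ex 488, Em 500-530) of Vif-coexpressing HeLa A3G-eYFP cells, scanned by Acumen cytometer, reports blocked A3G degradation. Cells plated at 700/well overnight at 37 deg C before compound addition, then a further overnight compound incubation at 37 deg C.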
# [4] = biological target: Androgen receptor (Homo sapiens) (UniProt P10275); assay: qHTS assay for small molecule agonists of androgen receptor signaling (AID 588515; active = well fitted curve in the direction sought with a large enough effect in the signal ratio, with a control signal flat; the % refers to the signal ratio; note: % is set by controls: 0 for no effect and ±100 for the full control effect); details: AR-UAS-bla HEK293, beta-lactamase ratio, agonist 16 h; active compounds read high
# How it was run: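 Stimulation of an AR-responsive β-lactamase reporter in GripTite HEK293 cells was measured after 16 h compound exposure at 37 °C, via CCF4 fluorescence after 2 h RT. EC50 from Hill fits, normalized to R1881 at 30 nM.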
# [5] = biological target: Androgen receptor (Homo sapiens) (UniProt P10275); assay: qHTS assay for small molecule antagonists of androgen receptor signaling (AID 588516; active = well fitted curve in the direction sought with a large enough effect in the signal ratio, with a control signal flat, not every such curve was filed as active; the % refers to the signal ratio; note: % is set by controls: 0 for no effect and ±100 for the full control effect)
# How it was run: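 Cells were plated and incubated 5 h, compounds added in titration, then R1881 (10 nM final) as agonist. After 16 h at 37 C, CCF4 substrate was loaded for 2 h at room temperature and fluorescence measured.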
# [6] = qHTS Assay for Identification of Small Molecule Antagonists for Thrombopoietin (TPO) Signaling Pathway (AID 918); details: TPO-dependent cell signaling reporter, antagonist mode; note: potency is the fitted concentration of half-maximal effect; nearly all actives have a fitted effect of over 60% in size
# How it was run: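 Luminescence read-out: GPIIb-promoter luciferase in Ba/F3 cells carrying human TPO receptor. Compounds added with 26 pM TPO (EC50), 24 hrs, 37 C, 5% CO2; cells deprived of IL-3 overnight beforehand. Inhibition of signal scored.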
# [7] = biological target: Muscarinic acetylcholine receptor M1 (Rattus norvegicus) (UniProt P08482); assay: qHTS Assay for Antagonists of Acetylcholine Muscarinic M1 Receptor: Kinetic Measurement of Intracellular Calcium Response (AID 943);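 note: Fluo-4 calcium signal as peak divided by basal fluorescence over 4 min; nearly all actives have a fitted effect of over 75% in size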
# How it was run: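 Read-out: peak over basal Fluo-4 fluorescence, kinetic at 1 Hz for 4 min after EC80 carbachol (100 nM final). Rat M1-CHO cells, dye loaded 1 h at 37C, compound added 10 min before agonist.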
# [8] = biological target: Muscarinic acetylcholine receptor M1 (Rattus norvegicus) (UniProt P08482); assay: qHTS Assay for Antagonists of Acetylcholine Muscarinic M1 Receptor: Measurement of IP-One Response (AID 944); note: nearly all actives have a fitted effect of over 75% in size
# How it was run: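 Read-out: HTRF competition between d2-IP1 and Eu-cryptate anti-IP1 antibody, emission 620 and 665 nm. Stimulus was carbachol, EC80 (200 nM), for 30 min in M1-CHO cells (rat receptor), after 10 min compound pre-treatment.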
# Chain of Muscarinic acetylcholine receptor M1 (Rattus norvegicus) (P08482 whole entry, looked up): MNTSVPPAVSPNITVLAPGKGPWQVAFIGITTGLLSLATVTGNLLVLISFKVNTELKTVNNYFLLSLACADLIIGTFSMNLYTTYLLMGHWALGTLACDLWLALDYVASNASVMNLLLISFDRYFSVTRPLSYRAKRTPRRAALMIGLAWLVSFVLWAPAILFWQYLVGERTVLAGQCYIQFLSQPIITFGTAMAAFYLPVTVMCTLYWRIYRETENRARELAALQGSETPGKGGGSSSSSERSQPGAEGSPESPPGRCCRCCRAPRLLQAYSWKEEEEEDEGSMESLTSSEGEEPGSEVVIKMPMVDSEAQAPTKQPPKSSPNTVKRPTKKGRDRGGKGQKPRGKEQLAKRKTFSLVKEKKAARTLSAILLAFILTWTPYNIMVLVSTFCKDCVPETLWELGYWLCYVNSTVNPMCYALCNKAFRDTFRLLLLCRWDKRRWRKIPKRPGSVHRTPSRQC
# Chain of Androgen receptor (Homo sapiens) (P10275 whole entry, looked up): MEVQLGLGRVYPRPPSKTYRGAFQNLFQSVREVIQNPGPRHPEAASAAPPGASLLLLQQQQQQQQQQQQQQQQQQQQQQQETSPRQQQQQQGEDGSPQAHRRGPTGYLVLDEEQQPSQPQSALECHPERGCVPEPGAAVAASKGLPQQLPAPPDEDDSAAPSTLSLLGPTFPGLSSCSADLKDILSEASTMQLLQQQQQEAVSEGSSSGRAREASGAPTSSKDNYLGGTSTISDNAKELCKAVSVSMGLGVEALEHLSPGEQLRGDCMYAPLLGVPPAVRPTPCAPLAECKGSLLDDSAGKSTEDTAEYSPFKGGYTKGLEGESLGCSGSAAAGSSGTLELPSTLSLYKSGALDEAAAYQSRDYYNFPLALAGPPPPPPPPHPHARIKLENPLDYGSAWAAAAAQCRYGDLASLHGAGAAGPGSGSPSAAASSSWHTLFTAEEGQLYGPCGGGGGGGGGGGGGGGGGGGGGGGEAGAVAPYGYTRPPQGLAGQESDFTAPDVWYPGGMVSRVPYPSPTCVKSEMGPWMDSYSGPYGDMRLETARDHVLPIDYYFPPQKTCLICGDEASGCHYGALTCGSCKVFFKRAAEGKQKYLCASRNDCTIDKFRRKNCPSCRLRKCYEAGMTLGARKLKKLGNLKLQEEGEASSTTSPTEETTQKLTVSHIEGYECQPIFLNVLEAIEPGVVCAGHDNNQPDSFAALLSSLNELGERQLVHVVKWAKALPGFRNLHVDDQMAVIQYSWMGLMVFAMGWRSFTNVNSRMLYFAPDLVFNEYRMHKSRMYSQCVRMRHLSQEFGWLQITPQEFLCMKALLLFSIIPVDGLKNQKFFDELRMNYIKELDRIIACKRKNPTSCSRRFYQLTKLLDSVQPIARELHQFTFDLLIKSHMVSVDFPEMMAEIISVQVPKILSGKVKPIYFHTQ
# Chain of DNA dC->dU-editing enzyme APOBEC-3G (Homo sapiens) (Q9HC16 whole entry, looked up): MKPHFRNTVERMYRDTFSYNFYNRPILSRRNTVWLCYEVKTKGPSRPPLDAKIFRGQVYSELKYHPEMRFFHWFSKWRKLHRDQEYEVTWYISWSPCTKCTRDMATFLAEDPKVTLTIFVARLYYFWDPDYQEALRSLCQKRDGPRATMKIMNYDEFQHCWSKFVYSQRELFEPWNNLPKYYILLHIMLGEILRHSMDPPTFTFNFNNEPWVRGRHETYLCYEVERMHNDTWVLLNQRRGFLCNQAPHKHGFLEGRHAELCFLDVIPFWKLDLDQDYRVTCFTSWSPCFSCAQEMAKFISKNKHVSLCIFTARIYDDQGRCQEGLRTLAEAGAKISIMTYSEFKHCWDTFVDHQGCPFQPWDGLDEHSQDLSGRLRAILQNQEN
smiles,measurement,setting,value
CO[C@H]1/C=C/O[C@@]2(C)Oc3c(C)c(O)c4c(O)c(c5c(c4c3C2=O)NC2(CCN(CC(C)C)CC2)N=5)=NC(=O)/C(C)=C\C=C\[C@H](C)[C@H](O)[C@@H](C)[C@@H](O)[C@@H](C)[C@H](OC(C)=O)[C@@H]1C,Potency,[1],inactive
same,Potency,[2],inactive
same,Potency,AA1029,11.2 µM (active)
same,Potency,CP260,8.91 µM (active)
same,Potency,CP335,13.5 µM (active)
same,Potency,DIV14,8.49 µM (active)
same,Potency,ICS,8.91 µM (active)
same,Potency,PC26,10.7 µM (active)
same,Potency,TAB165,7.94 µM (active)
COc1cc2c(c(OC)c1OC)-c1ccc(OC)c(=O)cc1[C@H](NC(C)=O)CC2,outcome,[3],inactive
CN(C)c1ccc(C2(c3ccc(N(C)C)cc3)OC(=O)c3cc(N(C)C)ccc32)cc1,activation,[4],19.5%
same,outcome,[5],inactive
FC(F)(F)c1cc(CO[C@@H]2CCCN[C@H]2c2ccccc2)cc(C(F)(F)F)c1,Potency,[6],10 µM (active)
same,Potency,[7],inactive
same,Potency,[8],inactive
